Data on 31 compounds can be found in PubChem BioAssay.

Molecules are shown by their SMILES. Several values for one entry are separate records, joined by “and”; a condition that tells them apart may be missing. Equal values may be shown once. Results filed as inconclusive are left out. Activity calls are given as the source filed them. Unless noted, the limit is not given here; nearly all actives have IC50 up to about 30 µM.

As usually defined, the IC50 is the point on the concentration scale where inhibition reaches its midpoint.

The nature of the first test: JHH-DIPG-1 glioma cell viability, MIPE5.0 library, CellTiter-Glo luminescence, qHTS (AID 1347067; cut-off not given, nearly all actives have AC50 up to about 26 µM;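 also: cells exposed to compound for 48 hours before readout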). The conditions noted are these: JHH-DIPG-1 glioma viability, CellTiter-Glo ATP luminescence.
In the case of `NS(=O)(=O)c1cc2c(cc1Cl)NCNS2(=O)=O`, the compound was classed as inactive.
`CS(=O)(=O)OCCCCOS(C)(=O)=O`: the call was inactive.
For the compound `NNCCc1ccccc1`, the compound was called inactive.
Turning to `CC1Cc2ccccc2N1NC(=O)c1ccc(Cl)c(S(N)(=O)=O)c1` (configuration not stated), the compound was classed as inactive.
Turning to `N[C@@H]1CONC1=O`, the compound was called inactive.
Turning to `O=C(O)c1cccnc1`, the call was inactive.
Regarding `CC(C[N+](C)(C)C)OC(N)=O` (configuration not stated), the outcome was inactive.
Turning to `N[C@@H](Cc1cc(I)c(Oc2cc(I)c(O)c(I)c2)c(I)c1)C(=O)O`, the compound was called inactive.
With `NNC(=O)c1ccncc1`, the call was inactive.

A further test can be described thus: SU-DIPG-XXV glioma cell viability, MIPE5.0 library, qHTS (AID 1347068).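 As to IC50: cells exposed to compound for 48 hours before viability readout.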
Conditions: not given
As to `CC12CC3CC(C)(C1)CC(N)(C3)C2`, the result was inactive.
The same measure, in the same setting: the same measure for `CC(=O)OCC(CCn1cnc2cnc(N)nc21)COC(C)=O`: “inactive”.
Take `OC(Cn1cncn1)(Cn1cncn1)c1ccc(F)cc1F`: the outcome was inactive.
Turning to `NCCc1ccc(O)c(O)c1`, the compound was called inactive.
Regarding `COc1c(N2CCNC(C)C2)c(F)cc2c(=O)c(C(=O)O)cn(C3CC3)c12` (configuration not stated), the call was inactive.
Still for that read-out and setting: the same measure for `CC1COc2c(N3CCN(C)CC3)c(F)cc3c(=O)c(C(=O)O)cn1c23` (configuration not stated): “inactive”.
As for `O=C(C1CCCCC1)N1CC(=O)N2CCc3ccccc3C2C1` (configuration not stated), the call was inactive.
Turning to `CCc1cc(C(N)=S)ccn1`, the result was inactive.
For `CC1=C(/C=C/C(C)=C/C=C/C(C)=C/C(=O)O)C(C)(C)CCC1`, the result was inactive.
`CCCCNc1cc(C(=O)O)cc(S(N)(=O)=O)c1Oc1ccccc1`: the compound was called inactive.
In the case of `O=c1[nH]cnc2[nH]ncc12`, the compound was classed as inactive.
In the case of `O=C1c2c(O)ccc(O)c2C(=O)c2c(NCCNCCO)ccc(NCCNCCO)c21`, the IC50 was 18.6 µM (active).
Regarding `O=C(O)c1cc(=O)c2c(OCC(O)COc3cccc4oc(C(=O)O)cc(=O)c34)cccc2o1`, the compound was called inactive.
For `CC(C)C(=O)Nc1ccc([N+](=O)[O-])c(C(F)(F)F)c1`, the outcome was inactive.
On to `CC(COc1ccccc1)N(CCCl)Cc1ccccc1` (configuration not stated), for which the outcome was inactive.
For the compound `CCCc1nc2c(C)cc(-c3nc4ccccc4n3C)cc2n1Cc1ccc(-c2ccccc2C(=O)O)cc1`, the result was inactive.
With `CC(=O)CC(c1ccccc1)c1c(O)c2ccccc2oc1=O` (configuration not stated), the compound was classed as inactive.
In the case of `NS(=O)(=O)c1cc2c(cc1Cl)NCNS2(=O)=O`, the compound was classed as inactive.
On to `CS(=O)(=O)OCCCCOS(C)(=O)=O`, for which the call was inactive.
As for `NNCCc1ccccc1`, the compound was classed as inactive.
On to `CC1Cc2ccccc2N1NC(=O)c1ccc(Cl)c(S(N)(=O)=O)c1` (configuration not stated), for which the call was inactive.
Regarding `CC(C)Cc1ccc(C(C)C(=O)O)cc1` (configuration not stated), the outcome was inactive.
Turning to `N[C@@H]1CONC1=O`, the result was inactive.
Turning to `O=C(O)c1cccnc1`, the outcome was inactive.
With `CC(C[N+](C)(C)C)OC(N)=O` (configuration not stated), the compound was classed as inactive.
For the compound `N[C@@H](Cc1cc(I)c(Oc2cc(I)c(O)c(I)c2)c(I)c1)C(=O)O`, the call was inactive.
On the same count and under the same terms, with `NNC(=O)c1ccncc1` the entry was “inactive”.

The nature of another test: sensitizers of A549 cells to miR-34 induction, primary screen, imaging, A549 dox-inducible miR-34, nuclei and caspase counts (AID 1347080;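 active = compounds whose cell count with miR-34 switched on is under 0.7 times the count with it off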). The following applies: A549 miR-34 inducible, Hoechst nuclei count, 48 h; stronger effect = lower value; cell number ratio, induced over uninduced.
`S=c1nc[nH]c2nc[nH]c12`: the fold change was 0.793 (inactive) and 0.952 (inactive) and 0.815 (inactive).
In the case of `Oc1c(Cl)cc(Cl)c2cccnc12`, the fold change was 1.3 (inactive) and 0.99 (inactive) and 0.933 (inactive).
Still for that read-out and setting: the same measure for `COc1c(N2CCNC(C)C2)c(F)cc2c(=O)c(C(=O)O)cn(C3CC3)c12` (configuration not stated): 0.968 (inactive) and 0.875 (inactive).
As to `CC(=O)CC(c1ccccc1)c1c(O)c2ccccc2oc1=O` (configuration not stated), the fold change was 0.928 (inactive) and 0.882 (inactive) and 0.918 (inactive).
As for `CS(=O)(=O)OCCCCOS(C)(=O)=O`, the fold change is 0.955 (inactive) and 0.888 (inactive) and 0.86 (inactive).
As to `CC1(C)O[C@@H]2[C@@H](CO[C@@]3(COS(N)(=O)=O)OC(C)(C)O[C@@H]23)O1`, the fold change was 0.931 (inactive) and 0.874 (inactive).

The same test, now with this note: A549 miR-34 inducible, Hoechst nuclei count, 48 h; measured here: relative caspase fold change +Dox/-Dox.
Regarding `S=c1nc[nH]c2nc[nH]c12`, the fold change was 1.23 and 0.341 and 5.81.
As to `Oc1c(Cl)cc(Cl)c2cccnc12`, the fold change was 0.88 and 1.1 and 1.4.
Turning to `COc1c(N2CCNC(C)C2)c(F)cc2c(=O)c(C(=O)O)cn(C3CC3)c12` (configuration not stated), the fold change is 1.74 and 1.47 and 1.16.
Regarding `CC(=O)CC(c1ccccc1)c1c(O)c2ccccc2oc1=O` (configuration not stated), the fold change is 1.54 and 1.82 and 3.53.
In the case of `CS(=O)(=O)OCCCCOS(C)(=O)=O`, the fold change was 1.41 and 0.655 and 1.42.
On the same count and under the same terms, the same measure for `CCCc1cc(=O)[nH]c(=S)[nH]1`: 1.49 and 1.36 and 2.91; for `CC1(C)O[C@@H]2[C@@H](CO[C@@]3(COS(N)(=O)=O)OC(C)(C)O[C@@H]23)O1`: 1.93 and 6.61.

Staying with this test, now noted: A549 miR-34 inducible, Hoechst nuclei count, 48 h; measured here: total cells with miR-34 induction; stronger effect = lower value.
As to `S=c1nc[nH]c2nc[nH]c12`, the cell count is 5690 and 7180 and 6280.
Still for that read-out and setting: the same measure for `Oc1c(Cl)cc(Cl)c2cccnc12`: 4540 and 5720 and 5380; for `COc1c(N2CCNC(C)C2)c(F)cc2c(=O)c(C(=O)O)cn(C3CC3)c12` (configuration not stated): 10600 and 11400 and 9660; for `CC(=O)CC(c1ccccc1)c1c(O)c2ccccc2oc1=O` (configuration not stated): 10300 and 5280 and 12200.
Turning to `CS(=O)(=O)OCCCCOS(C)(=O)=O`, the cell count was 9740 and 7120 and 8790.
Still for that read-out and setting: the same measure for `CCCc1cc(=O)[nH]c(=S)[nH]1`: 10600 and 9200 and 7970; for `CC1(C)O[C@@H]2[C@@H](CO[C@@]3(COS(N)(=O)=O)OC(C)(C)O[C@@H]23)O1`: 9480 and 11800.

The same test, now with this note: A549 miR-34 inducible, Hoechst nuclei count, 48 h; measured here: total cells without miR-34 induction.
Turning to `S=c1nc[nH]c2nc[nH]c12`, the cell count is 7180 and 7540 and 7700.
On the same count and under the same terms, with `Oc1c(Cl)cc(Cl)c2cccnc12` the figure was 3500 and 5780 and 5770; with `COc1c(N2CCNC(C)C2)c(F)cc2c(=O)c(C(=O)O)cn(C3CC3)c12` (configuration not stated), 10900 and 13100 and 11000.
Same read-out and setting: the same measure for `CC(=O)CC(c1ccccc1)c1c(O)c2ccccc2oc1=O` (configuration not stated): 11100 and 5980 and 13300.
`CS(=O)(=O)OCCCCOS(C)(=O)=O`: the cell count was 10200 and 8020.
`CC1(C)O[C@@H]2[C@@H](CO[C@@]3(COS(N)(=O)=O)OC(C)(C)O[C@@H]23)O1`: the cell count was 10200 and 13500.
